HCMV antiviral: inhibitors of human cytomegalovirus. HFF cells, HCMV-luciferase reporter, 72 h; hits give low values. activity change, negative = inhibition, % at 57.5 µM. hit rate 4.5% among 410,000. AID 1259415; in the data active means activity change below about -60%; inconclusive means no clear call, values can overlap the other calls; inactive means above about -39%
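Two-dose cell screen: HFF monolayers treated with compounds and infected with luciferase-expressing HCMV at 1 PFU/cell, 72 h at 37C, then lysed for luciferase measurement.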
Sm TGR block: blocks Schistosoma mansoni thioredoxin glutathione reductase. Q962Y6. purified TGR, DTNB reduction, TNB absorbance 405 nm. Potency, µM (doses to about 114 µM), without a hit: at the top dose activity change, negative = inhibition, hits mostly inhibitors. hit rate 3% among 360,000. AID 485364; further: potency means the concentration at half of the fitted maximal effect; nearly all actives have a fitted effect of over 60% in size
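Kinetic colorimetric format: TGR-catalysed, NADPH-driven DTNB reduction monitored via TNB absorbance. Enzyme dispensed at 20 nM; compound exposure 15 min at room temperature before reaction start.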
Pf growth 48h: P. falciparum growth inhibition at 48 hours (one generation); AID 504832; P. falciparum luciferase growth in erythrocytes, 48 h; hit rate 5.9% among 310,000; Potency, µM (highest dose often 28.7 µM), inactives show at the top dose activity change, negative = inhibition, usual class: inhibitors; further: potency means the concentration at half of the fitted maximal effect
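In quantitative HTS format, infected erythrocytes bearing luciferase-reporter parasites were treated for a single generation at 37 C. Luminescence after adding detection reagent served as the growth measure.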
Pf growth 96h: inhibits malaria parasite growth, 96 h; P. falciparum luciferase reporter growth, 96 h; Potency, µM (doses to about 28.7 µM), without a hit: at the top dose activity change, negative = inhibition, usual class: inhibitors; hit rate 6.9% among 320,000; AID 504834; further: potency means the concentration at half of the fitted maximal effect
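Infected RBCs, 2% Hct / 0.05% parasitemia final; luciferase-reporter P. falciparum; cpd 96 h, 37 C, 5% CO2; luciferase detection reagent; luminescence.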
FBPA Giardia inh: blocks Giardia fructose-bisphosphate aldolase activity; Potency, µM (top dose mostly 59.6 µM), for inactives: top-dose activity, negative = inhibition, most hits filed as inhibitors; hit rate 0.71% among 290,000; purified Giardia FBPA; AID 2451; A8B2U2; further: potency means the concentration at half of the fitted maximal effect; nearly all actives have a fitted effect of over 55% in size
Target sequence (A8B2U2 whole entry, looked up): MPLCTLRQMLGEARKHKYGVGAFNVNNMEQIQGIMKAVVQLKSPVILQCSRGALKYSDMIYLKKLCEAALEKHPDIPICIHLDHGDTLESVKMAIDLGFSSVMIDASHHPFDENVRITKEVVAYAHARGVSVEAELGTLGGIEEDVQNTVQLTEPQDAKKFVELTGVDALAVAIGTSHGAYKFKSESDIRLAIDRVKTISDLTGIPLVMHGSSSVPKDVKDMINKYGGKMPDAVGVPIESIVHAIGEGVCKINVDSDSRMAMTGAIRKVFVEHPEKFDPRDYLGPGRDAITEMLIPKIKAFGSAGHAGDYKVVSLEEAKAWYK
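40 nM FBPA preincubated 10 min at RT with compound (up to 57.5 uM final), then substrate plus GAPDH/TPI/NAD/arsenate coupling and diaphorase/resazurin added. Fluorescence read after 20 min at RT, 525/598 nm.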
Numbers without * were called inactive; ? = inconclusive; · = no result shown; ! = not active in a repeat; [ ] = dose if it differs, or a comment. Only some compounds are listed: those with a hit (about 14% of all), similar ones and a draw of the others. Unless noted, the call rests on the fitted dose curve; in most records, active means well fitted curve in the direction sought with a large enough effect; inconclusive means small, poorly fitted or top-dose-only effect, or another doubt; inactive means no such curve, though single readings can be large; an effect the other way counts as inactive or inconclusive. On the % scale 0 is the no-effect control and ±100 the full control effect.

SMILES	HCMV antiviral	Sm TGR block	Pf growth 48h	Pf growth 96h	FBPA Giardia inh
Cn1cc(NC(=O)CCl)cn1	-84.2*	?	?	?	-3.3%
N#C/C(=C\c1ccc(OCc2ccc(Cl)cc2Cl)cc1)c1nc2ccccc2[nH]1	20.3	-12.5%	·	·	·
O=C(NCC1(N2CCCCC2)CCCCC1)c1cccc(NS(=O)(=O)c2ccccc2)c1	-16.9	-0.6%	?	?	·
CCC(C)Sc1ccc([C@@H]2[C@@H]3C(=O)N(CC)C(=O)[C@@H]3[C@]3(C(=O)OC)CCCCN23)cc1 (some centres undefined)	-5.3	·	·	·	·
COc1ccc(Cl)cc1NS(=O)(=O)c1ccc2c(c1)NC(=O)CCS2	0.0	0.2%	17.2%	7.38µM*	-13.4%
C=CCN1CCc2nc(N)sc2CC1	-12.0	-11.2%	-13.4%	6.75µM*!	-12.0%
Cc1ccc(S(=O)Cc2nc(-c3ccc(C(=O)NCc4cccc(C)c4)cc3)oc2C)cc1 (centres undefined)	25.8	-31.4%	·	·	·
CCOc1ccc(NC(=O)CN(C)C(=O)c2cn(-c3ccc(F)cc3)nc2-c2cccc(OC)c2)cc1OCC	-14.2	-6.7%	11.7µM*	?	·
COc1ccc(-n2nc(C(=O)NCC(=O)N3CCN(c4ccccc4)CC3)c3ccccc3c2=O)cc1OC	41.7	-0.2%	0.1%	16.3%	-1.0%
C/C(CC(=O)Nc1ccc2c(c1)OCO2)=N\NC(=O)c1ccccc1N	85.6	?	?	?	4.8%
Cc1cccc(NS(=O)(=O)c2cccc(C(=O)NCC3(N4CCOCC4)CCCCC3)c2)c1	-11.0	·	·	·	·
COc1cc2c(cc1OC)C(C)N(C(=O)Nc1cc(C)cc(C)c1)CC2 (centres undefined)	-36.6	5.8%	?	?	10.3%
CSc1ccc(CNC(C)C(O)c2ccccc2)cc1 (centres undefined)	-3.6	·	1.85µM*	-1.7%	-0.3%
Cc1ccc(C(=O)NCC(=O)N(C)Cc2ccccc2C)s1	26.1	·	·	·	·
Cn1cc(C(=O)Cc2ccccc2)c2ccccc21	-67.1*	-0.2%	-13.0%	?	-9.0%
CCN(c1ccccc1)S(=O)(=O)c1ccc(OC)c(NC(=O)c2c(C)noc2C)c1	36.0	-0.6%	22.6%	18.0%	·
COC(=O)c1ccsc1NC(=O)CN1CCN(c2ncccn2)CC1	-7.5	-12.7%	11.7µM*	0.0%	4.9%
COCCc1nn2c(=O)cc(COC(=O)c3ccc(Br)cc3)nc2s1	16.6	89.1µM*	·	·	·
CCn1c(CCC(=O)Nc2cc(F)ccc2C)nc2cc(S(=O)(=O)N(C)C)ccc21	-8.5	-5.4%	?	-3.4%	0.0%
COc1ccc(Cl)cc1S(=O)(=O)NCc1ccc2c(c1)CCN2C(=O)c1cccc(C)c1	-86.8*	5.0%	·	·	·
COc1ccc(S(=O)(=O)N2CCCCC2)cc1NC(=O)CCNC(=O)c1ccco1	-12.9	-0.8%	9.28µM*	?	·
CC(C)CCNC(=S)Nc1ccc(Br)cc1	?	-18.4%	?	2.2%	-3.1%
COc1ccc(N2CCN(C(=O)CSc3nc(-c4ccccc4)no3)CC2)cc1	28.2	6.2%	·	·	·
CCCS(=O)(=O)N1CCCC(C(=O)NCCOC)C1 (centres undefined)	12.8	50.4%	·	·	·
CN(C)Cc1c[nH]c2ccccc12	-7.0	-15.4%	?	9.28µM*	10.0%
COC(=O)[C@@]1(C(C)C)N=C(c2cc(OC)c(OC)c(OC)c2)[C@]2(O1)C(=O)Nc1ccccc12	-8.0	·	·	·	·
Cc1cc(NS(=O)(=O)c2ccc(NC(NC(=O)C(C(F)(F)F)C(F)(F)F)(C(F)(F)F)C(F)(F)F)cc2)no1	·	12.6µM*	9.2%	-14.5%	-7.0%
COC(=O)c1ccc(NC(=S)NCCC2=CCCCC2)cc1	-0.5	1.5%	34.2%	?	-9.8%
CCC(c1nnnn1CCOC)N1CCN(c2cccc(C(F)(F)F)c2)CC1 (centres undefined)	8.0	-10.4%	?	2.33µM*	-7.8%
CCCCCCCC(=O)N[C@H]1CC[C@@]23CCCN2C(=O)CCC[C@H]3[C@H]1Cc1ccccc1	1.5	·	·	·	·
